From PubChem BioAssay (NCATS)
Records with an inconclusive call do not appear. Active and inactive are the calls of the source. Calls come from the whole dose curve; as a rule, active = well fitted curve in the direction sought with a large enough effect; inconclusive = small, poorly fitted or top-dose-only effect, or another doubt; inactive = no such curve, though single readings can be large; an effect the other way counts as inactive or inconclusive.

Columns and labels:
[1] = Quantitative High-Throughput drug screen in 47 multiple myeloma cell lines against the NCATS MIPE library collection: KMS20_JCRB cell viability assay (AID 1918973); note: nearly all actives have a fitted effect of over 45% in size
Summary of the method: (§1)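 qHTS of the MIPE 4.0 collection: 500 myeloma cells/well, 48 h drug exposure at 37C in 5% CO2, then CellTiter-Glo for 5 min at room temperature before luminescence reading.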

[2] = Quantitative High-Throughput drug screen in 47 multiple myeloma cell lines against the NCATS MIPE library collection: KMS21BM_JCRB cell viability assay (AID 1918974); details: ATP luminescence, 48 h; viability: at 45.8 µM (top of the series) unless noted
Summary of the method: as §1

[3] = Quantitative High-Throughput drug screen in 47 multiple myeloma cell lines against the NCATS MIPE library collection: KMS26_JCRB cell viability assay (AID 1918975); note: nearly all actives have a fitted effect of over 45% in size
Summary of the method: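 Luminescent ATP measurement with CellTiter-Glo gives viability, scaled between DMSO-only wells (100%) and media-only wells (0%). Cells, 500 per well, faced library compounds for 48 hours at 37C.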

[4] = Quantitative High-Throughput drug screen in 47 multiple myeloma cell lines against the NCATS MIPE library collection: MMM1_PLB cell viability assay (AID 1918976); note: nearly all actives have a fitted effect of over 35% in size
Summary of the method: (§2)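 Readout: median RLU from CellTiter-Glo after 5 min at room temperature. Preceding step was 48 h drug treatment of 500 cells/well at 37 °C, 5% CO2, with DMSO-only and media-only control wells.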

[5] = Quantitative High-Throughput drug screen in 47 multiple myeloma cell lines against the NCATS MIPE library collection: MOLP8_DSMZ cell viability assay (AID 1918977); note: nearly all actives have a fitted effect of over 45% in size
Summary of the method: as §2

[6] = Quantitative High-Throughput drug screen in 47 multiple myeloma cell lines against the NCATS MIPE library collection: NCIH929_DSMZ cell viability assay (AID 1918978); note: nearly all actives have a fitted effect of over 35% in size
Summary of the method: as §2

[7] = Quantitative High-Throughput drug screen in 47 multiple myeloma cell lines against the NCATS MIPE library collection: OCIMY1_PLB cell viability assay (AID 1918979); note: nearly all actives have a fitted effect of over 35% in size
Summary of the method: as §2

[8] = Quantitative High-Throughput drug screen in 47 multiple myeloma cell lines against the NCATS MIPE library collection: MM1S_ATCC cell viability assay (AID 1918980); note: nearly all actives have a fitted effect of over 45% in size
Summary of the method: as §2

[9] = Quantitative High-Throughput drug screen in 47 multiple myeloma cell lines against the NCATS MIPE library collection: LP1_DSMZ cell viability assay (AID 1918982); note: nearly all actives have a fitted effect of over 35% in size
Summary of the method: as §2

[10] = Quantitative High-Throughput drug screen in 47 multiple myeloma cell lines against the NCATS MIPE library collection: KMS28PE_JCRB cell viability assay (AID 1918983); note: nearly all actives have a fitted effect of over 35% in size
Summary of the method: as §2

[11] = Quantitative High-Throughput drug screen in 47 multiple myeloma cell lines against the NCATS MIPE library collection: L363_DSMZ cell viability assay (AID 1918984); note: nearly all actives have a fitted effect of over 40% in size
Summary of the method: as §2

[12] = Quantitative High-Throughput drug screen in 47 multiple myeloma cell lines against the NCATS MIPE library collection: KMS34_JCRB cell viability assay (AID 1918985); note: nearly all actives have a fitted effect of over 40% in size
Summary of the method: as §2

[13] = Quantitative High-Throughput drug screen in 47 multiple myeloma cell lines against the NCATS MIPE library collection: OCIMY7_PLB cell viability assay (AID 1918987); note: nearly all actives have a fitted effect of over 65% in size
Summary of the method: as §2

[14] = Quantitative High-Throughput drug screen in 47 multiple myeloma cell lines against the NCATS MIPE library collection: OCIMY5_PLB cell viability assay (AID 1918988); note: nearly all actives have a fitted effect of over 65% in size
Summary of the method: as §2

[15] = Quantitative High-Throughput drug screen in 47 multiple myeloma cell lines against the NCATS MIPE library collection: OPM1_PLB cell viability assay (AID 1918989); note: nearly all actives have a fitted effect of over 40% in size
Summary of the method: as §2

[16] = Quantitative High-Throughput drug screen in 47 multiple myeloma cell lines against the NCATS MIPE library collection: SKMM1_PLB cell viability assay (AID 1919863); details: SKMM1 myeloma viability, CellTiter-Glo ATP, 48 h; viability: hits give low values; note: nearly all actives have a fitted effect of over 35% in size
Summary of the method: as §2

[17] = Quantitative High-Throughput drug screen in 47 multiple myeloma cell lines against the NCATS MIPE library collection: U266_ATCC cell viability assay (AID 1919864); note: nearly all actives have a fitted effect of over 35% in size
Summary of the method: as §2

[18] = Quantitative High-Throughput drug screen in 47 multiple myeloma cell lines against the NCATS MIPE library collection: XG6_PLB cell viability assay (AID 1919865); note: nearly all actives have a fitted effect of over 40% in size
Summary of the method: as §2

[19] = Quantitative High-Throughput drug screen in 47 multiple myeloma cell lines against the NCATS MIPE library collection: XG1_PLB cell viability assay (AID 1919866); note: nearly all actives have a fitted effect of over 35% in size
Summary of the method: as §2

[20] = Quantitative High-Throughput drug screen in 47 multiple myeloma cell lines against the NCATS MIPE library collection: MM1R_ATCC cell viability assay (AID 1918981); note: nearly all actives have a fitted effect of over 35% in size
Summary of the method: as §2

Measured: Potency
Potency is the fitted concentration of half-maximal effect.

Nc1ccccc1NC(=O)c1ccc(CNC(=O)OCc2cccnc2)cc1
active: [1] 0.526 µM | [2] 0.469 µM | [3] 4.69 µM | [4] 4.69 µM | [5] 1.48 µM | [6] 1.32 µM | [7] 4.69 µM | [8] 0.935 µM | [9] 1.66 µM | [10] 2.35 µM | [11] 0.418 µM | [12] 0.935 µM | [13] 1.66 µM | [14] 1.32 µM | [15] 0.743 µM | [16] 1.32 µM | [17] 5.9 µM | [18] 2.35 µM | [19] 1.66 µM

O=C(c1ccc(Nc2nccc(-c3cc4ccccc4s3)n2)cc1)N1CCC(N2CCCC2)CC1
active: [1] 1.32 µM | [2] 5.26 µM | [3] 16.6 µM | [4] 20.9 µM | [5] 13.2 µM | [6] 5.9 µM | [7] 20.9 µM | [8] 20.9 µM | [20] 16.6 µM | [9] 20.9 µM | [10] 16.6 µM | [11] 1.48 µM | [12] 11.8 µM | [13] 2.35 µM | [14] 8.33 µM | [15] 5.26 µM | [16] 23.5 µM | [17] 14.8 µM | [18] 1.87 µM | [19] 4.69 µM

O=C(Nc1cc(C(F)(F)F)cc(C(F)(F)F)c1)c1cc(Cl)ccc1O
active: [1] 1.32 µM | [2] 0.526 µM | [3] 1.18 µM | [4] 0.296 µM | [5] 1.48 µM | [6] 1.48 µM | [7] 3.32 µM | [8] 0.59 µM | [20] 1.05 µM | [9] 0.469 µM | [10] 1.66 µM | [11] 0.833 µM | [12] 1.48 µM | [13] 1.87 µM | [14] 2.35 µM | [15] 0.833 µM | [16] 0.833 µM | [17] 1.48 µM | [18] 0.935 µM | [19] 0.935 µM

Cc1ccc(NC(=O)C2(c3ccc4c(c3)OC(F)(F)O4)CC2)nc1-c1cccc(C(=O)O)c1
active: [1] 0.0833 µM | [2] 0.0469 µM | [3] 0.059 µM | [4] 0.0526 µM | [5] 0.0209 µM | [7] 0.187 µM | [8] 0.0526 µM | [20] 0.059 µM | [9] 0.0662 µM | [10] 0.0418 µM | [11] 0.0296 µM | [12] 0.0935 µM | [13] 0.132 µM | [14] 0.0469 µM | [15] 0.148 µM | [16] 0.0743 µM | [17] 0.0296 µM | [18] 0.0662 µM | [19] 0.0469 µM

CNC(=O)c1ccccc1Nc1nc(Nc2ccc(N3CCOCC3)cc2OC)ncc1Cl
active: [1] 2.35 µM | [2] 0.209 µM | [3] 0.418 µM | [4] 0.526 µM | [5] 14.8 µM | [6] 0.166 µM | [20] 0.833 µM | [10] 0.935 µM | [11] 0.132 µM | [12] 0.935 µM | [13] 0.332 µM | [14] 1.32 µM | [15] 5.26 µM | [17] 13.2 µM | [18] 5.9 µM | [19] 6.62 µM

CN(C)CC=CC(=O)Nc1cc2c(Nc3ccc(F)c(Cl)c3)ncnc2cc1O[C@H]1CCOC1
active: [1] 2.09 µM | [2] 0.166 µM | [3] 6.62 µM | [4] 20.9 µM | [5] 18.7 µM | [6] 5.26 µM | [7] 16.6 µM | [20] 13.2 µM | [10] 18.7 µM | [11] 1.32 µM | [12] 20.9 µM | [13] 0.372 µM | [14] 3.32 µM | [15] 3.72 µM | [16] 6.62 µM | [17] 20.9 µM | [18] 2.64 µM | [19] 4.18 µM

CC(C)(O)c1cc2nc(-c3cnc(N)nc3)nc(N3CCOCC3)c2s1
active: [1] 0.148 µM | [2] 0.59 µM | [3] 0.132 µM | [4] 0.0469 µM | [5] 0.0296 µM | [6] 0.0148 µM | [7] 0.0296 µM | [8] 0.0662 µM | [20] 0.0662 µM | [9] 0.0132 µM | [10] 0.0372 µM | [12] 0.0372 µM | [13] 0.372 µM | [14] 0.105 µM | [15] 0.166 µM | [16] 0.235 µM | [17] 0.105 µM | [18] 0.264 µM | [19] 0.118 µM

Cc1[nH]nc2ccc(-c3cncc(OC[C@@H](N)Cc4ccccc4)c3)cc12
active: [1] 1.18 µM | [2] 0.935 µM | [3] 2.64 µM | [4] 2.96 µM | [5] 0.526 µM | [6] 1.48 µM | [7] 6.62 µM | [20] 1.32 µM | [9] 4.18 µM | [10] 4.18 µM | [11] 0.935 µM | [12] 4.69 µM | [13] 0.0332 µM | [14] 3.32 µM | [15] 2.35 µM | [16] 8.33 µM | [17] 0.059 µM | [18] 0.935 µM | [19] 0.59 µM
